The source made the active and inactive calls.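 The calls were made as follows: active = fluorescence ratio normalized to control raised more than 50% in primary screen plus both repeat runs; inactive = the rest.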
What follows are compounds tested on TRPC4 beta (transient receptor potential cation channel C4), mouse (assay: TRPC4 cation channel opening, retest – cell-based, Fluo4 calcium, HEK293 TRPC4beta/mu-opioid, duplicates, 10 µM, confirmation (AID 2426)). Details: Fluo4 calcium fluorescence, at 10 µM.

Cc1ccsc1C(=O)C1CCCN(Cc2ccccc2O)C1 (centres undefined) was tested. Which outcome did it give?
The outcome was “inactive”.

Which outcome does the source give for COc1ccc(C[C@@H]2c3cc(O)c(OC)cc3CCN2C)cc1O here?
The outcome was “inactive”.

Which outcome does the source give for CCC1=Nc2cc(C(=O)N3CCC4(CC3)OCCO4)ccc2Sc2ccc(C)cc21 here?
The outcome was “inactive”.

Cc1ccc(CN2C3CCCC2CC(NC(=S)NCc2ccccc2)C3)cc1 (centres undefined) was tested. Which outcome did it give?
The outcome was “inactive”.

Which outcome does the source give for COc1ccc(Br)cc1CN1CCN(C(=O)Cc2ccccc2)CC1 here?
The outcome was “inactive”.

For CC(C)CN(CC(C)C)c1ccc(C=C2C(=O)NC(=S)NC2=O)cc1[N+](=O)[O-], which outcome is on record?
Its outcome is “inactive”.

With CCOC(=O)C1(CCc2ccccc2)CCN(Cc2cccc3c2OCO3)CC1 as the compound, how does the outcome read?
Its outcome is “inactive”.

With COc1ccc(CN2CCCC(C(=O)c3sccc3C)C2)cc1O (centres undefined) as the compound, how does the outcome read?
Its outcome is “inactive”.

For CCN1CCN(Cc2cc(Br)ccc2O)CC1, which outcome is on record?
The outcome was “inactive”.

For CCN(CC)c1ccc([N+](=O)[O-])c2cccnc12, which outcome is on record?
Its outcome is “inactive”.

Which outcome does the source give for CN(CCOc1ccc(C=C2C(=O)NC(=O)NC2=O)cc1)c1ccccn1 here?
Its outcome is “inactive”.

CCN(CC)CC(=O)Nc1ccc(Cl)cc1C(=O)c1ccccc1 was tested. Which outcome did it give?
The outcome was “inactive”.

COc1cccc(O)c1CN1CCCC(C(=O)c2sccc2C)C1 (centres undefined) was tested. Which outcome did it give?
Its outcome is “inactive”.

For CCC1=Nc2cc(C(=O)N3CCC4(CC3)OCCO4)ccc2Sc2ccc(Br)cc21, which outcome is on record?
The outcome was “inactive”.

For COc1ccc2[nH]cc(CCN(C)C)c2c1, which outcome is on record?
The outcome was “inactive”.

How did the outcome turn out when CC(=O)OC1(c2ccccc2)CCN(C2CCCCC2)CC1C (centres undefined) was run?
Its outcome is “inactive”.

How did the outcome turn out when CCOC(=O)C1(c2ccccc2)CCN(CC(=O)Nc2ccc(C)cc2)CC1 was run?
The outcome was “inactive”.

COc1ccc(O)c(CN2CCCC(C(=O)c3sccc3C)C2)c1 (centres undefined) was tested. Which outcome did it give?
The outcome was “inactive”.

Clc1ccc(OCC#CCN2CCCC2)cc1 was tested. Which outcome did it give?
Its outcome is “inactive”.

— PubChem BioAssay
